Results from ChEMBL document CHEMBL4513216, “Probing the Open Global Health Chemical Diversity Library for Multistage-Active Starting Points for Next-Generation Antimalarials” (ACS Infect Dis, 2020).
The whole screen tested about 68,000 compounds, of which about 2,700 (4%) showed an effect of 50% or more. Only a selection was taken, and strong results are over-represented in it overall.

What follows are compounds tested on Plasmodium berghei (assay: Screen against P. berghei liver stage (PbLuc), transformed with Luciferase, at 2uM). Conditions: tested at 2 uM.
Assay type: functional, HepG2

| SMILES | INHIBITION [%] |
| --- | --- |
| CC1=Nc2c(c(=O)[nH]n2C(C)C)C(c2ccc3c(c2)n(C)c(=O)n3C)S1 (stereo unspecified) | 53.71 |
| Cc1nnc(N2CCCC3(CN(Cc4cnn(C)c4)CCO3)C2)o1 (stereo unspecified) | 16.39 |
| Cc1n[nH]c(C2CN(C(=O)c3ccc4c(c3)COC4)CCO2)n1 (stereo unspecified) | 67.28 |
| CN(C)C(=O)C1CN(Cc2ccccn2)CCN(S(C)(=O)=O)C1 (stereo unspecified) | 25.72 |
| COCCCN1CC2(CCN(Cc3ncc[nH]3)CC2)CC1=O | 25.13 |
| c1cnn(CC2CN(Cc3noc(C4CC4)n3)CCO2)c1 (stereo unspecified) | -28.51 |
| O=C(O)c1cccc(C2CCCN(S(=O)(=O)C3CC3)C2)c1 (stereo unspecified) | 47.68 |
| CC(=O)Nc1ccc(CN2CCCC(c3cc4ncccc4[nH]3)C2)cc1 (stereo unspecified) | 50.68 |
| Cc1cc(C)n(CC2CCCN2C(=O)c2cccc3c2OCCO3)n1 (stereo unspecified) | 50.75 |
| CCc1nc(CN2CCCN(c3ncnc4ccsc34)CC2)no1 | 80 |
| CC(C)Oc1ncccc1CNC(=O)c1ccco1 | 26.11 |
| Cc1cccc(N2CCC3(CCCN(C(=O)c4cccnc4)C3)C2)n1 (stereo unspecified) | -37.2 |
| O=C(Cn1nc(Br)nc1Br)N1CCCC1 | -14.58 |
| CCOC(=O)c1ccc(NC(=O)c2c(O)nc3c(c2O)CCCC3)cc1 | -23.02 |
| O=c1[nH]c(-c2ccccc2F)nc2c1CCNC2 | 1.4 |
| Cc1noc(C(C)C)c1C(=O)NCCC(=O)N1CCCCC1 | 11.57 |
| CCS(=O)(=O)Nc1ccc2[nH]c(C3CCC3)nc2c1 | 74.44 |
| CCc1nc(CN2CCCN(C(=O)c3ccco3)CC2)cs1 | 70.27 |
| CC(C)N1CCCn2c(nc(CNC(=O)c3nccn3C)cc2=O)C1 | -25.29 |
| Cc1nc(C)c(CNCC2CCCn3ccnc32)s1 (stereo unspecified) | 50.59 |
| O=C(CC1CC1)N1Cc2nccn2CC(COc2cccnc2)C1 (stereo unspecified) | 23.97 |
| O=C(NCC1(O)COCCN(Cc2ccc(O)cc2)C1)c1cnccn1 (stereo unspecified) | 30.1 |

| SMILES | INHIBITION [%] |
| --- | --- |
| Cc1cccc(-c2nc(C)nn2CC(=O)NCC(C)C)c1 | -9.49 |
| CCc1nnc2ccc(N3CCN(S(=O)(=O)c4ccc(C)s4)CC3)nn12 | -37.47 |
| CC(Cn1ccnc1)NCc1csc2c1CCCC2 (stereo unspecified) | 66.4 |
| CCCC1(CO)CCCN(C(=O)CCCn2nc(C)cc2C)C1 (stereo unspecified) | 1.1 |
| C1CCC(c2nnc3sc(C4CCCO4)nn23)C1 (stereo unspecified) | -11.31 |
| O=C(NCc1nn(-c2ccccc2)c2c1CCC2)NC1CCC(O)CC1 (stereo unspecified) | -43.23 |
| Cc1ccc(CN2CCC(NC(=O)c3scnc3C)CC2)cc1 | -21.72 |
| CNc1[nH]nc(N)c1C(=O)Nc1ccc(OC)cc1 | 52.21 |
| CC(C)c1nn(C)c(N(C)C)c1CNCc1cccnc1N(C)C | 39.54 |
| NC(=O)c1ccccc1-n1cc(-c2cccc(C(=O)O)c2)cn1 | 0.51 |
| Cc1ccc(C(=O)N(C)CCOc2ccccc2F)c(=O)[nH]1 | 54.62 |
| Cc1cncc(C(=O)N2CCC3(CCCN(c4nncs4)C3)C2)c1 (stereo unspecified) | -39.92 |
| O=C1C(Sc2nnnn2C2CC2)CCN1c1ccccc1F (stereo unspecified) | 21.82 |
| Clc1ccc2cccnc2c1CN1CCn2c(nnc2C2CC2)C1 | 55.36 |
| CCn1nccc1CNC(=O)C1CCCC1 | -56.08 |
| Cc1ccc(CCC(C)NC2CCN(C(N)=O)CC2)cc1 (stereo unspecified) | -5.43 |
| Cc1noc(C)c1C(=O)NCCN1CCN(S(C)(=O)=O)CC1 | -41.64 |
| CN1CCN(c2ccccc2CNC(=O)CSC(F)(F)F)CC1 | -14.36 |
| CN1CCOC[C@H]1c1nc(-c2cccnc2)c[nH]1 | 5.77 |
| O=C(NCC1Cn2nnc(-c3ccsc3)c2CO1)c1ccc[nH]1 (stereo unspecified) | 34.16 |
| CCn1cc(CN2CCc3nc(N4CCOCC4)nc(O)c3CC2)cn1 | 7.86 |
| N#Cc1cccc(C(=O)N2CC(c3nc(-c4cccnc4)no3)C2)c1 | 25.53 |

| SMILES | INHIBITION [%] |
| --- | --- |
| Cc1nnc(SCC(=O)c2cc3c(cc2Cl)NC(=O)C3)s1 | -21.29 |
| O=C1CCC2(CCN(Cc3cscn3)CC2)CN1CCCO | -8.8 |
| COc1ccc(CCC(=O)NCCN2CCC(c3cccs3)CC2)cc1 | 11.78 |
| C1=CCN(c2nc(CC3CC3)nc3c2CCN(C2CCOCC2)CC3)C1 | -59.35 |
| Cc1cnn(C2CCCN(C(=O)c3ccc(O)nc3)C2)c1 (stereo unspecified) | 45.83 |
| Cc1cn2c(n1)CCC(NC(=O)CCOc1cccc(F)c1)C2 (stereo unspecified) | -34.22 |
| NC(=O)c1ccc(-c2nc3c(c(=O)[nH]2)CCNC3)cc1 | 41.78 |
| CC(=O)N1CCC(c2cccc(-c3cccc(C(=O)O)c3)n2)CC1 | 23.7 |
| CCOc1cccc(NC(=O)Cc2cccc(O)c2)n1 | 0.51 |
| CC(CO)(NCc1noc(Cc2ccccc2)n1)C1CCCCC1 (stereo unspecified) | -69.13 |
| Cc1ccc(C)n1-c1ccsc1C(=O)NCC(=O)N1CCCC1 | 36.34 |
| COc1c(CNCC(O)c2ccccc2F)c(C(C)C)nn1C (stereo unspecified) | -72.31 |
| CNC(=O)[C@H]1C[C@@H]2CN(S(=O)(=O)c3cccc(C)c3)C[C@@H]2N1C | 27.95 |
| Fc1cccc(-c2nnn3c2COC(CNc2ncccn2)C3)c1 (stereo unspecified) | 39.47 |
| CCN(CC)c1ccc(NC(=O)NC(C)Cn2cccn2)cn1 (stereo unspecified) | 52.3 |
| COC[C@@H]1CC[C@H]2[C@H](CCN2S(=O)(=O)c2cccc(F)c2)O1 | 9.46 |
| O=S(=O)(c1ccc(F)cc1)n1cc(Cl)cn1 | -0.9 |
| CCN1C(=O)CCCC12CCCN(C(=O)c1cnccn1)C2 (stereo unspecified) | -41.21 |
| O=C(NCCc1ccccc1)N1C[C@@H]2C[C@H](C(=O)N3CCCC3)[C@H](C1)O2 | -0.89 |
| CC(C)COC(C)C(=O)N1CCCCCC1 (stereo unspecified) | 7.46 |
| CCNC(=O)c1ncn2c1CN(C)S(=O)(=O)c1ccccc1-2 | -64.43 |
| Cc1ccc(O)c(C(=O)N2CCOCC2c2c(C)n[nH]c2C)c1 (stereo unspecified) | 24.02 |

| SMILES | INHIBITION [%] |
| --- | --- |
| CCc1ncc(CN2C[C@@H]3CC[C@H]2CN(C(=O)C2CCC2)C3)cn1 | 12.3 |
| COCC(c1cccc(C(F)(F)F)c1)N(C)C(=O)c1ccccn1 (stereo unspecified) | -9.61 |
| CC(=O)Nc1ccc(S(=O)(=O)N2CCOC(Cn3ccnc3)C2)cc1 (stereo unspecified) | 1.92 |
| CN(C)C(=O)c1cn[nH]c1C1CCCN1Cc1nccn1C (stereo unspecified) | 11.2 |
| Cc1nc2ccccc2nc1NCc1cccc(OCC2CCCO2)c1 (stereo unspecified) | 17.25 |
| CCc1nc2ccccc2c(=O)n1CC1(O)CCN(S(C)(=O)=O)CC1 | -37.18 |
| c1cnnc(N2CCCC2CNCc2ccsc2)c1 (stereo unspecified) | 54.85 |
| O=C(CS(=O)(=O)Cc1ccc(F)cc1)NCc1ccccc1F | -54.34 |
| O=S1(=O)COCCN1Cc1ccc(Cl)c(Cl)c1 | -31.95 |
| O=C(c1ccnnc1)N1CCC2(CCN(c3ccsc3)C2=O)C1 (stereo unspecified) | -12.06 |
| Cc1cc(C2CCC2)nc(N2CC(n3cccn3)C2)n1 | 52.6 |
| CN1CCc2c(C#N)c(NCCCO)n3cnnc3c2C1 | -9.74 |
| CN(C)Cc1cnc2n1CCN(C(=O)NC1CCCC1)CC2 | 16.03 |
| Cc1nc(C(C)C)sc1C(=O)NCCSc1ccccn1 | -103.61 |
| Oc1nc(-c2cnccn2)nc2c1CCN(Cc1ccccn1)C2 | 19.47 |
| Cc1ccc(CNC(=O)N(Cc2ccccc2F)C2CC2)cn1 | 70.41 |
| O=C(Nc1cccnc1)C1=Cc2ccccc2OC1 | 3.62 |
| CC(C)NC(=O)C1CCc2nnc(CNC(=O)c3ccc(Cl)cc3Cl)n21 (stereo unspecified) | 5.75 |
| CN1CC2(CCN(C(=O)c3ccc4nonc4c3)CC2)CC1=O | 10.02 |
| CCn1c(SCC(N)=O)nnc1C(C)NC(=O)c1ccc(Cl)cc1 (stereo unspecified) | 11.4 |
| CCS(=O)(=O)c1ccccc1N1CCC(NC(C)=O)CC1 | -0.64 |
| COCc1cn(C2CCN(C(=O)Cc3ccsc3)CC2)nn1 | 53.98 |

| SMILES | INHIBITION [%] |
| --- | --- |
| Cc1ccc(C(=O)N2CCc3ncnc(C)c3CC2)o1 | 32.97 |
| Cc1cc(C)nc(N2Cc3cnn(Cc4ccc(F)cc4)c3C2)n1 | -51.41 |
| CC(C)Cc1nc(CS(=O)(=O)c2ccccc2)no1 | -5.66 |
| CCS(=O)(=O)c1ccc2oc([C@H]3CCN(Cc4cccnc4)C3)nc2c1 | 16.12 |
| COc1ccc(CNc2cnn(CC(F)F)c2)cc1 | -15.93 |
| CC(C)(C)OC(=O)NCC1CCCCN1Cc1ccncc1 (stereo unspecified) | 54.29 |
| CCc1nccn1C1CCCN(C(=O)c2ccc3c(c2)nnn3C)C1 (stereo unspecified) | 58.05 |
| COCC(C)(C#N)NC(=O)c1cn(-c2cccc(Cl)c2F)nn1 (stereo unspecified) | -10.98 |
| Cc1noc2nc(C3CCN(Cc4ccncc4)CC3)cc(C(F)F)c12 | 17.51 |
| Cc1ccc2[nH]c(CN(C)c3cc(CN)nc(C)n3)nc2c1 | 60.18 |
| O[C@@H]1C[C@@H](c2nc(-c3cccnc3)no2)N(C2CCOCC2)C1 | -14.24 |
| CCn1c(CC2CCN(C(=O)c3cc(CC(C)C)on3)CC2)n[nH]c1=O | 55.25 |
| O=C(O)c1ccc(CC2CCN(Cc3ccc(-c4cc[nH]n4)o3)C2)cc1 (stereo unspecified) | 16.93 |
| CN(CC1Cc2ccccc2CN1C)C(=O)CSc1ccccn1 (stereo unspecified) | 35.54 |
| O=C(Cc1cccs1)N1CCCC(CNS(=O)(=O)Cc2ccccc2)C1 (stereo unspecified) | -40.36 |
| COc1c(F)ccc(C(=O)N2CC[C@H](CO)[C@@H](O)C2)c1F | -15.37 |
| O=C([C@@H]1C[C@@H]2CCN(CCc3ccccc3)C[C@H]2O1)N1CCCC1 | 14.94 |
| CCc1ccc(CCNc2ncnc3c2CCN(C(=O)C2CC2)C3)cc1 | 55.66 |
